# Assay results taken from the supplement of paper PMC4840960.
# ± gives the standard deviation of the averaged measurements.
# What was measured:
# [1] = system: E18 rat cortical neuron-glia co-culture; test: fiber score / MBP score (myelination specific beyond OL differentiation) (ratio); higher = more myelination-specific MBP alignment; settings: treatment time: 8 days (DIV5-DIV13)
# Outline: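 Fiber score divided by MBP score is the read-out; fiber score is continuous MBP fiber length per Olig2+ nucleus, and MBP score is thresholded MBP area × intensity per Olig2+ nucleus. Primary E18 rat cortical co-cultures were dissociated with papain and seeded at 20,000 cells/well on poly-d-lysine/laminin 96-well plates. Library compounds at 1 or 5 µM were given in myelination medium from DIV5 to DIV13, after which cells were fixed in 4 % paraformaldehyde, immunostained for MBP and Olig2 with DAPI, and imaged in four 10X fields per well in duplicate wells.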
# [2] = system: E18 rat cortical neuron-glia co-culture; test: myelination (MBP fiber length per Olig2+ nucleus), % of 1 µM DAPT response (DMSO = 0) (% of DAPT); higher = more myelination, active = 50 or more; settings: treatment time: 8 days (DIV5-DIV13)
# Outline: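 Four 10X fields in each of duplicate wells were analysed after cultures were fixed in 4 % paraformaldehyde and immunostained for MBP and Olig2, with DAPI as the nuclear counterstain. The cultures were papain-dissociated primary E18 rat cortical co-cultures at 20,000 cells/well on poly-d-lysine/laminin 96-well plates, dosed with library compounds at 1 or 5 µM in myelination medium from DIV5 to DIV13. The myelination readout was continuous straight MBP fiber length per Olig2+ nucleus, with 0.1 % DMSO set to 0 and a 1 µM positive control set to 100.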
Structure (SMILES),fiber score / MBP score ([1]; 1 µM),fiber score / MBP score ([1]; 5 µM),myelination ([2]; 1 µM),myelination ([2]; 5 µM)
C[C@H]1O[C@H](O[C@H]2[C@H](O)[C@@H](O)[C@@H](O[C@H]3[C@H](O)[C@@H](O)C(O)O[C@@H]3CO)O[C@@H]2CO)[C@H](O)[C@@H](O)[C@@H]1N[C@H]1C=C(CO)[C@@H](O)[C@H](O)[C@H]1O (some centres not stated) [Acarbose],0.856,0.99,-11.8 (inactive),-6.72 (inactive)
c1ccc2c(c1)CCCC2C1=NCCN1 (configuration not stated) [Tyzine],0.783,0.873,-6.18 (inactive),-2.07 (inactive)
CCCc1c(OCCCCc2nnn[nH]2)ccc(C(C)=O)c1O,0.683,1,-11.5 (inactive),1.2 (inactive)
CCC(C)(C)C(=O)O[C@H]1C[C@@H](C)C=C2C=C[C@H](C)[C@H](CC[C@@H]3C[C@@H](O)CC(=O)O3)[C@H]21 [Simvastatin],1.17,3.15,-17.5 (inactive),30 (inactive)
CC(=O)CCCCn1c(=O)c2c(ncn2C)n(C)c1=O [Pentoxifylline],0.817 ± 0.062,0.839 ± 0.17,-4.66 (inactive),-23.8 (inactive)
CC(C(O)c1ccc(O)cc1)N1CCC(Cc2ccccc2)CC1 (configuration not stated) [Ifenprodil],0.348,0.136,-70.3 (inactive),-83.6 (inactive)
CCC1=C(C)CN(C(=O)NCCc2ccc(S(=O)(=O)NC(=O)N[C@H]3CC[C@H](C)CC3)cc2)C1=O [Glimepiride],1.06,0.96,-3.14 (inactive),-10.6 (inactive)
CNCC[C@H](Oc1cccc2ccccc12)c1cccs1 [Duloxetine],0.73 ± 0.064,0.881 ± 0.45,-25.8 (inactive),-33.2 (inactive)
CCC1=C[C@@H]2CN(C1)Cc1c([nH]c3ccccc13)[C@@](C(=O)OC)(c1cc3c(cc1OC)N(C)[C@H]1[C@@](O)(C(=O)OC)[C@H](OC(C)=O)[C@]4(CC)C=CCN5CC[C@]31[C@@H]54)C2 [Vinorelbine],0.944,0.453,-6.45 (inactive),-26.1 (inactive)
COc1cc2nc(N3CCN(C(=O)C4CCCO4)CC3)nc(N)c2cc1OC (configuration not stated) [Terazosin],1.2 ± 0.17,1.08 ± 0.41,11.7 (inactive),2.09 (inactive)
COc1cc(NC(C)CCCN)c2ncccc2c1 (configuration not stated) [Primaquine],0.815,0.985,-0.112 (inactive),11.1 (inactive)
Clc1ccc2nsnc2c1NC1=NCCN1 [Tizanidine],0.796,0.443,-26.5 (inactive),-54.3 (inactive)
Cc1c(O)cccc1C(=O)N[C@@H](CSc1ccccc1)[C@H](O)CN1C[C@H]2CCCC[C@H]2C[C@H]1C(=O)NC(C)(C)C [Nelfinavir],0.779,0.634,-42.1 (inactive),-44.3 (inactive)
CC1(C)S[C@@H]2[C@H](NC(=O)COc3ccccc3)C(=O)N2[C@H]1C(=O)O [Penicillin V],0.881,0.734,-3.1 (inactive),-3.83 (inactive)
CCN1CCCC1CNC(=O)c1cc(S(=O)(=O)CC)ccc1OC (configuration not stated) [Sultopride],0.758,0.461,-20.9 (inactive),-59.3 (inactive)
Fc1cncnc1 [5-fluoropyrimidine],0.595,0.899,-17.3 (inactive),4.98 (inactive)
COc1cc2nc(N3CCN(C(=O)C4COc5ccccc5O4)CC3)nc(N)c2cc1OC (configuration not stated) [Doxazosin],0.727,0.531,-45.2 (inactive),-54.3 (inactive)
CC(=O)OCC(=O)[C@@]1(O)CC[C@H]2[C@@H]3C[C@H](C)C4=CC(=O)C=C[C@]4(C)[C@H]3[C@@H](O)C[C@@]21C [Methylprednisolone acetate],0.468,0.413,-10.5 (inactive),-15.1 (inactive)
CCC[C@@H]1C[C@@H](C(=O)N[C@@H]([C@H]2O[C@H](SC)[C@H](O)[C@@H](O)[C@H]2O)[C@@H](C)O)N(C)C1 [Lincomycin],0.754,0.914,-22.9 (inactive),7.24 (inactive)
CC(=O)OCC(=O)[C@@]12OC3(CCCC3)O[C@@H]1C[C@H]1[C@@H]3CCC4=CC(=O)C=C[C@]4(C)[C@@]3(F)[C@@H](O)C[C@@]12C [Amcinonide],0.868,0.784,-11.8 (inactive),-42.6 (inactive)
CC(=O)NS(=O)(=O)c1ccc(N)cc1 [Sulfacetamide],0.746,1.2,-10.6 (inactive),1.76 (inactive)
S=c1[nH]cnc2nc[nH]c12 [Mercaptopurine],0.858,0.41,-32.7 (inactive),-50.2 (inactive)
O=C(CCCN1CC=C(n2c(=O)[nH]c3ccccc32)CC1)c1ccc(F)cc1 [Droperidol],0.863,0.601,-4.1 (inactive),-16.6 (inactive)
Cc1ccc(S(=O)(=O)NC(=O)NN2CCCCCC2)cc1 [Tolazamide],0.701,0.729,-15.6 (inactive),-16.8 (inactive)

Structure (SMILES),fiber score / MBP score ([1]; 1 µM),fiber score / MBP score ([1]; 5 µM),myelination ([2]; 1 µM),myelination ([2]; 5 µM)
C[C@](N)(Cc1ccc(O)c(O)c1)C(=O)O [Methyldopa],1.28,0.884,22.3 (inactive),-8.85 (inactive)
C[n+]1ccccc1C=NO [Pralidoxime],0.884,1.12,-7.49 (inactive),1.41 (inactive)
C[N+]1(C)CCC(OC(=O)C(O)(c2ccccc2)C2CCCC2)C1 (configuration not stated) [Glycopyrrolate],0.689 ± 0.14,0.888 ± 0.085,-12.1 (inactive),-2.31 (inactive)
CNCC[C@@H](Oc1ccccc1C)c1ccccc1 [Atomoxetine],0.774,0.721,-18.6 (inactive),-17.2 (inactive)
CSc1nc2cc(Cl)c(Oc3cccc(Cl)c3Cl)cc2[nH]1 [Triclabendazole],0.682,0.685,-23.9 (inactive),-18.7 (inactive)
C/C=C1\[C@H]2C=C(C)C[C@]1(N)c1ccc(=O)[nH]c1C2 [Huperzine A],1.07,0.872,8.16 (inactive),-5.77 (inactive)
CN1CCN(CCCN2c3ccccc3Sc3ccc(Cl)cc32)CC1 [Prochlorperazine],0.297,1.56,-45.4 (inactive),-29.6 (inactive)
O=C1C(CC[S+]([O-])c2ccccc2)C(=O)N(c2ccccc2)N1c1ccccc1 (configuration not stated) [Sulfinpyrazone],1.18,0.857,-0.801 (inactive),-7.44 (inactive)
CN1CCC(=C2c3ccccc3C=Cc3ccccc32)CC1 [Cyproheptadine],0.58,0.686,-14.7 (inactive),-1.4 (inactive)
Cc1ccc(Cl)c(Nc2ccccc2C(=O)O)c1Cl [Meclofenamic acid],0.788,0.864,-26 (inactive),-2.96 (inactive)
CCS(=O)(=O)CCn1c([N+](=O)[O-])cnc1C [Tinidazole],0.727,0.706,-10.7 (inactive),-14.2 (inactive)
COc1ccccc1OCC(O)CN1CCN(CC(=O)Nc2c(C)cccc2C)CC1 (configuration not stated) [Ranolazine],0.877,0.697,-13.7 (inactive),-22.5 (inactive)
C[C@]12CCC(=O)C=C1CC[C@@H]1[C@@H]2[C@@H](O)C[C@@]2(C)[C@H]1CC[C@]2(O)C(=O)COC(=O)CCC(=O)O [Cortisol succinate],0.943,1.41,0.996 (inactive),17.9 (inactive)
CCC(C)n1ncn(-c2ccc(N3CCN(c4ccc(OCC5COC(Cn6cncn6)(c6ccc(Cl)cc6Cl)O5)cc4)CC3)cc2)c1=O (configuration not stated) [Itraconazole],1.21,0.918,8.72 (inactive),-72.2 (inactive)
O=C1[C@H](CC[C@H](O)c2ccc(F)cc2)[C@@H](c2ccc(O)cc2)N1c1ccc(F)cc1 [Ezetimibe],0.641,0.648,-31.2 (inactive),-37.1 (inactive)
Cc1onc(-c2ccccc2)c1-c1ccc(S(N)(=O)=O)cc1 [Valdecoxib],0.873,0.733,-12.1 (inactive),-45.9 (inactive)
C[C@]12C=CC(=O)C=C1CC[C@@H]1[C@@H]2[C@@H](O)C[C@@]2(C)[C@H]1CC[C@]2(O)C(=O)COC(=O)CCC(=O)O [Prednisolone hemisuccinate],0.88,1.08,1.93 (inactive),-1.16 (inactive)
CCn1cc(C(=O)O)c(=O)c2cc(F)c(N3CCNCC3)cc21 [Norfloxacin],0.701,0.729,-19.9 (inactive),-11.1 (inactive)
Cc1cnc(C(=O)NCCc2ccc(S(=O)(=O)NC(=O)NC3CCCCC3)cc2)cn1 [Glipizide],1.13,0.658,2.75 (inactive),-12.8 (inactive)
CCOc1cc(N)c(Cl)cc1C(=O)NCC1CN(Cc2ccc(F)cc2)CCO1 (configuration not stated) [Mosapride],0.736,0.556,-41.5 (inactive),-56.5 (inactive)
CC1=C(CC(=O)O)c2cc(F)ccc2/C1=C\c1ccc([S+](C)[O-])cc1 (configuration not stated) [Sulindac],0.97,0.594,-5.43 (inactive),-16.6 (inactive)
CNC(=N)NCCC[C@H](N)C(=O)O,0.684,0.854,-37.1 (inactive),-9.76 (inactive)
CN(C)[C@@H]1C(O)=C(C(N)=O)C(=O)[C@@]2(O)C(O)=C3C(=O)c4c(O)cccc4C[C@H]3C[C@@H]12 [Sancycline],0.961,0.714,-12.5 (inactive),-15 (inactive)
CO[C@H]1/C=C/O[C@@]2(C)Oc3c(C)c(O)c4c(O)c(c(/C=N/N5CCN(C6CCCC6)CC5)c(O)c4c3C2=O)NC(=O)/C(C)=C\C=C\[C@H](C)[C@H](O)[C@@H](C)[C@@H](O)[C@@H](C)[C@H](OC(C)=O)[C@@H]1C [Rifapentine],0.893 ± 0.081,1.12 ± 0.52,2.99 (inactive),21 (inactive)
